High-throughput results (PubChem BioAssay)
EPAC1 ag: activates human EPAC1 exchange factor; O95398; EPAC1 agonist qHTS, biochemical assay; response scale: 100% = response to 6.5 mM cAMP; Potency, µM (titrated, usually from 154 µM), without a hit: top-dose activation, hits mostly activators; hit rate 0.073% among 360,000; AID 720707; also: nearly all actives have a fitted effect of over 60% in size
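Compounds were pinned as a concentration titration into mixtures of EPAC1 (100 nM), BODIPY-GDP-loaded Rap1B (250 nM) and GDP (50 uM). After 5 min at room temperature, fluorescence was followed for 30 min; activity was scaled to 6.5 mM cAMP.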
EPAC2 antagonist: antagonists of human EPAC2; EPAC2 GEF exchange of Rap1B-BODIPY-GDP, fluorescence; Potency, µM (doses to about 114 µM), inactives show at the top dose activity, negative = inhibition, hits mostly inhibitors; hit rate 0.18% among 360,000; AID 720708; also: % is scaled to controls: 0 for no effect and ±100 for the full control effect; nearly all actives have a fitted effect of over 45% in size
EPAC1 antag: EPAC1 (human) antagonism. O95398. EPAC1 GEF assay, Rap1b-BODIPY-GDP exchange fluorescence. Potency, µM (highest dose often 115 µM), without a hit: at the top dose activity change, negative = inhibition, actives largely listed as inhibitors. hit rate 0.14% among 360,000;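 also: plate controls were vehicle for no effect and positive control for full effect; nearly all actives have a fitted effect of over 50% in size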
EPAC2 ag: EPAC2 (human) agonism | Q8WZA2 | EPAC2 activation, biochemical qHTS; response scale: 100% = 6.5 mM cAMP response | Potency, µM (series often up to 154 µM), inactives show top-dose activation, actives largely listed as activators | hit rate 0.079% among 360,000 | AID 720711; also: nearly all actives have a fitted effect of over 50% in size
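Each well held 100 nM EPAC2, 250 nM RAP1B-BODIPY-GDP and 50 uM GDP. Fluorescence, read at 5-min intervals to 30 min, was referenced to a 6.5 mM cAMP positive control.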
USP1 inh: inhibitors of human USP1/UAF1 deubiquitinase | O94782 | recombinant USP1/UAF1, Ub-Rhodamine cleavage fluorescence | Potency, µM (doses to about 57.1 µM), for the others: at the top dose activity change, negative = inhibition, hits mostly inhibitors | hit rate 0.23% among 390,000 | AID 743255; also: % is scaled to controls: 0 for no effect and ±100 for the full control effect; nearly all actives have a fitted effect of over 60% in size
Target sequence (O94782 whole entry, looked up): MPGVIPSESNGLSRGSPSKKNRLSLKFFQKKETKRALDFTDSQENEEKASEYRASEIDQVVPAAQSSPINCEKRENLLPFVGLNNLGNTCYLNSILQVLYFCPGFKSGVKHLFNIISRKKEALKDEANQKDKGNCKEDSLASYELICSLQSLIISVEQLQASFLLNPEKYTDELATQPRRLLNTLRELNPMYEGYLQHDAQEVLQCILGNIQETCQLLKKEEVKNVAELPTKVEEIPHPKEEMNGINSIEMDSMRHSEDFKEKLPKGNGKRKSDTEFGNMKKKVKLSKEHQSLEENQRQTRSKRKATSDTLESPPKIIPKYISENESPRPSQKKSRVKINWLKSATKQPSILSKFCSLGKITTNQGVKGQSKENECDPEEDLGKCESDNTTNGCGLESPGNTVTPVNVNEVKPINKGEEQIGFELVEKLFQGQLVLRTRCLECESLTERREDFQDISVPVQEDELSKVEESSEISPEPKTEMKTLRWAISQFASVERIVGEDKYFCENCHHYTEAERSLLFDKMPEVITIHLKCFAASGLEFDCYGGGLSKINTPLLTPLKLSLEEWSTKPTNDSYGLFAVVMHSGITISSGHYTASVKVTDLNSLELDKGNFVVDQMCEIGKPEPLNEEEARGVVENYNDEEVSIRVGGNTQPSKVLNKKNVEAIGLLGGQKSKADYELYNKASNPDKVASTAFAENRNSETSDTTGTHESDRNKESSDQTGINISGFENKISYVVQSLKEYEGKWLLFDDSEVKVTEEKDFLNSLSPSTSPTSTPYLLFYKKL
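High-throughput fluorogenic screen: 1nM USP1/UAF1 complex, Ub-Rho substrate 150nM final, 50mM HEPES pH 7.8 with 0.5mM EDTA, 0.1 mg/ml BSA, 1mM TCEP and 0.01% Tween-20.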
Numbers without * were called inactive; ? = inconclusive; / = not tested or not shown. Hits are enriched below; roughly 0.44% of the tested compounds scored in any of these assays. Calls follow the shape of the dose curve; as a rule, active = well fitted curve in the direction sought with a large enough effect; inconclusive = small, poorly fitted or top-dose-only effect, or another doubt; inactive = no such curve, though single readings can be large; an effect the other way counts as inactive or inconclusive. Potency is read from the fitted curve at half-maximal effect.

SMILES | EPAC1 ag | EPAC2 antagonist | EPAC1 antag | EPAC2 ag | USP1 inh
COc1cccc(C2CC(c3cccs3)=NN2C(=O)c2ccco2)c1O (configuration not stated) | -12% | 35µM* | -28% | 5% | -20%
COc1ccc(C2C(C(=O)c3cccs3)=C(O)C(=O)N2c2nnc(C)s2)cc1OC (configuration not stated) | 8% | 53% | 12% | 21% | 4µM*
CC1=CC(C)(C)N(C(=O)CCl)c2cc(C)ccc21 | -5% | 50µM* | -9% | 6% | -23%
O=C(NCc1cccc(F)c1)c1ccc(CS(=O)c2ccccc2Cl)o1 (configuration not stated) | / | / | / | / | 1%
CCc1ccccc1NC(=O)c1cccc(NC(=O)/C=C/c2ccco2)c1 | 3% | 10% | 8% | 4% | -9%
CCOC(=O)C1=C(C)OC2(O)c3ccccc3C(=O)C12O (configuration not stated) | 1% | -27% | ? | ? | 13µM*
CCN(CC)c1ccc2cc(C(C)=O)c(=O)oc2c1 | ? | 71% | 66% | ? | ?
COc1ccc(NC(=O)c2cnn(-c3ccc(C)cc3)c2-n2cccc2)cc1Cl | / | / | / | / | 1%
COC(=O)c1c(NC(=O)CCCOc2cccc(C)c2)sc2c1C(C(=O)OC)CC2 (configuration not stated) | / | / | / | / | -31%
CC(=O)[C@@H]1[C@@H]2C(=O)N(Cc3ccccc3)C(=O)[C@@H]2C2c3ccccc3C=CN21 (some centres not stated) | 5% | -1% | 3% | 2% | 18µM*
CCC(=C(c1ccc(OC)cc1)c1ccc(OC)cc1)c1cn(CC(O)CN(CCO)CCO)c2ccccc12 (configuration not stated) | 2% | 14µM* | -6% | 3% | -21%
COc1ccc(/C=C2\SC(c3ccc(C)cc3)=NC2=O)cc1OC | 4% | 7% | 15% | -20% | 16µM*
Cc1[nH]cnc1CN1CCc2c(c3ccccc3n2C)C1=O | -14% | 15% | -16% | 0% | 35µM*
Brc1ccc(-c2csc(-c3c[nH]c4ccccc34)n2)cc1 | 16% | -4% | -5% | 40µM* | -26%
Cc1c(C(=O)N(Cc2ccc(N(C)C)cc2)CC2CCCO2)oc2ccc(Cl)cc12 (configuration not stated) | / | / | / | / | -27%
CN1CCS/C1=C/C=C1\SC(=S)N(CC(=O)O)C1=O | ? | ? | -22% | 15% | 25µM*
Cc1oc2ncn(CC(C)C)c(=O)c2c1C(=O)N1CCN(c2ccc(F)cc2)CC1 | / | / | / | / | -22%
COc1ccc(NC(=O)CC2C(=O)N(c3ccccc3)C(=O)N2C2CCCCC2)cc1 (configuration not stated) | / | / | / | / | -12%
CCCC(=O)NC(c1ccc(C(C)C)cc1)c1ccc2cccnc2c1O (configuration not stated) | 9% | 0% | -7% | -4% | -13%
Nc1ccc(/C=C/C(=O)c2cccs2)cc1 | 16% | 17% | 22% | 24% | 25µM*
CC1CCc2cccc3c2N1c1cc(C#N)c(C#N)cc1O3 (configuration not stated) | 1% | 3% | 22% | 24% | 28µM*
CC(Oc1ccc(-c2nnco2)cc1)C(=O)N1CCOCC1 (configuration not stated) | 32µM* | 1% | -20% | -2% | -9%
COc1ccc(/C=C/c2nc3ccccc3c(=O)n2-c2cccc(C(F)(F)F)c2)cc1 | / | / | / | / | -17%
Cc1ccc(-n2nc3ccc(NC(=O)/C=C/c4ccco4)cc3n2)cc1 | -1% | -16% | 22µM* | -1% | -5%
CCN(C(=O)CCn1cnc2onc(-c3ccc(F)cc3)c2c1=O)c1ccc(OC)cc1 | / | / | / | / | -25%
COc1ccc(OC)c(/C=C/c2nc3ccccc3[nH]c2=O)c1 | 89µM* | 58% | 68% | ? | 180%
Cc1cccc2c1-c1sc(C(=O)N(C)c3cccc(Cl)c3)cc1CO2 | / | / | / | / | -23%
Cn1c(=O)c(/C=C/c2ccc(F)cc2)nc2ccccc21 | -16% | 8% | -3% | 2% | -16%
COc1ccc2c(c1)CC(NC(=O)Nc1ccc(Br)c(C)c1)CO2 (configuration not stated) | / | / | / | / | 6%
